Laboratory results as given in PubChem BioAssay (NCI).
Compounds without any hit were thinned out: in the full panel of roughly 83,000, 20% have a hit.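 Percent growth is the endpoint: 0 to 100 indicates growth inhibition (40 means 60% inhibition), 0 means no net growth, and negative values indicate cell death.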 The source made the active and inactive calls. How the source made its calls: active means growth percent below 10; inactive means the rest.

Each compound was assayed on HL-60(TB) leukemia (assay: NCI-60 one-dose screen, 48 h (100 = growth as untreated, 0 = no growth, -100 = all killed)). Details: 10 µM unless noted.

For `CS(=O)(=O)N(c1cc(-c2ccc3ncnc(Nc4cccc(Cl)c4)c3c2)cnc1Cl)S(C)(=O)=O`, which growth is on record?
Its growth is 8.46% (active).

How did the growth turn out when `C/C=C1\SC(=S)NC1=O` was run?
The growth was 110% (inactive).

How did the growth turn out when `Cc1ccc2c(n1)C(=O)C(Br)=C(C1CCCC1)C2=O` was run?
The growth was 76.1% (inactive).

For `CCN(c1ccc(C(=O)N2CCN(c3ccccc3)CC2)cc1)S(C)(=O)=O`, which growth is on record?
The growth was 99.4% (inactive).

For `Cc1ccc(C(=O)c2ccc(CC(=O)N/N=C/c3cccc(O)c3O)n2C)cc1`, which growth is on record?
Its growth is 4.13% (active).

For `CC1(C)CC2=C3C=C[C@@H]4[C@@]5(C)CCC(=O)C(C)(C)[C@@H]5CC[C@@]4(C)[C@]3(C)CC[C@@]2(C(=O)O)C[C@H]1O`, which growth is on record?
Its growth is 23% (inactive).

`Cc1onc(-c2c(F)cccc2Cl)c1-c1ncc(-c2ccc(Br)cc2)o1` was tested. Which growth did it give?
The growth was 37.5% (inactive).

How did the growth turn out when `COc1ccc(-c2csc(NC(=O)CN3CCN(CCO)CC3)n2)cc1NS(=O)(=O)c1cccc2c(N(C)C)cccc12` was run?
The growth was 93.8% (inactive).

How did the growth turn out when `Cc1ccc(NSc2ccccc2[N+](=O)[O-])cc1` was run?
Its growth is -6.97% (active).

With `CCN1CCN(c2nc(C)cc(N(CCCNc3ccnc4cc(Cl)ccc34)Cc3ccco3)n2)CC1` as the compound, how does the growth read?
The growth was 37.5% (inactive).

For `CCOC(=O)C(C(=O)OCC)C1CCCCC1`, which growth is on record?
Its growth is 105% (inactive).

With `C=C1C(=O)O[C@H]2[C@H]1CC/C(Cn1cc(-c3ccc(F)cc3)nn1)=C\CC[C@@]1(C)O[C@@H]21` as the compound, how does the growth read?
Its growth is -18.8% (active).

Which growth does the source give for `CCOC(=O)c1sc2nc(-c3cccc(OC)c3)nc(N3CCOCC3)c2c1C` here?
The growth was 101% (inactive).

`Cc1cccc(-c2cn3ccnc3c(-c3ccc4ncn(Cc5ccccc5)c4c3)n2)c1` was tested. Which growth did it give?
Its growth is 81.8% (inactive).
